# Screen size: about 310,000 compounds; about 14,000 (4.5%) showed an effect of 50% or more. The effect is printed as a negative number. For the sample, strong results were picked, then their nearest neighbours and some compounds at random.
# Biological target: human ether-à-go-go-related gene (hERG) potassium channel (human, UniProt Q12809)
# Assay: primary screen, population patch clamp on CHO cells stably expressing hERG; higher = less effect of the substance
# 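Note: peak tail current of the secondary pulse compared with the same well before compound.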
# Chain of human ether-à-go-go-related gene (hERG) potassium channel (Q12809 whole entry, looked up): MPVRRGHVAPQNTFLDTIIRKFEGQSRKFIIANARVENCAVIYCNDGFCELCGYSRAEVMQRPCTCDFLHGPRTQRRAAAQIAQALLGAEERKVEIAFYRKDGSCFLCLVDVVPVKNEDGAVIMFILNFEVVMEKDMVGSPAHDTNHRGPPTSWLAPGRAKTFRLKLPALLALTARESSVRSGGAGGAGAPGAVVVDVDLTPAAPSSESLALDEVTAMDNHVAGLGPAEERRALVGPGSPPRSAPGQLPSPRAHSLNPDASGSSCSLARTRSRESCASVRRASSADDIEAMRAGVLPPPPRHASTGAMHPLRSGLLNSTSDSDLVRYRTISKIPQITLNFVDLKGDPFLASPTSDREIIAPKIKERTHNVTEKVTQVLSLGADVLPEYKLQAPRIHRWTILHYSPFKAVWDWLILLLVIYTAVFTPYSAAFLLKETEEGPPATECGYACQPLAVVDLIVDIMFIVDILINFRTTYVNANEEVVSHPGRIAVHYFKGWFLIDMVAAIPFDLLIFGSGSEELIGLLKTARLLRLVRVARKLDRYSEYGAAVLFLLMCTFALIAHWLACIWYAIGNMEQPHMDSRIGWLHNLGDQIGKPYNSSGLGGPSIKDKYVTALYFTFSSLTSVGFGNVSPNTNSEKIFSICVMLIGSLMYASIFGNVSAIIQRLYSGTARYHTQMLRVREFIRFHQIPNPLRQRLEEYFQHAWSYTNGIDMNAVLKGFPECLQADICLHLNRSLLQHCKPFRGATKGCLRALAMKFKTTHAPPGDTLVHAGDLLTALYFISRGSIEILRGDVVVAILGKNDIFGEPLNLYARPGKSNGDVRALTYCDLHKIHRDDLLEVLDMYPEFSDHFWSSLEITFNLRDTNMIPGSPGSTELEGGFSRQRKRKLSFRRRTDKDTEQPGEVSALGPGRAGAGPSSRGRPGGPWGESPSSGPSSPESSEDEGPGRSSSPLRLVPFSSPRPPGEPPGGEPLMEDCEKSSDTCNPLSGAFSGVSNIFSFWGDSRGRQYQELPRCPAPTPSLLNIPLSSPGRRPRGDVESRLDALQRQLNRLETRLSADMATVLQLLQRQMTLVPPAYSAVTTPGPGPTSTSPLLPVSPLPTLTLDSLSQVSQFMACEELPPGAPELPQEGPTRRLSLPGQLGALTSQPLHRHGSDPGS
row,SMILES,"hERG current change (%, negative = inhibition) at 10uM [%]"
1,CCCNC(=O)c1ccc2c(=O)n3c(-c4ccc(C)cc4)csc3nc2c1,5.26
2,Nc1ccccc1-[n+]1c(-c2ccccc2)cc(-c2ccccc2)cc1-c1ccccc1.[O-][Cl+3]([O-])([O-])[O-],-50.9
3,CCN1CCc2c(OCC(=O)N3CCCCC3)cccc2C1=O,5.33
4,COc1ccc(NC(=O)C2C3C=CC4(O3)C2C(=O)N(CCN2CCCCC2)C4C(=O)NC2CCCCC2)cc1 (stereo not shown),9.9
5,CC(C)OCCCNC(=O)CN1CCN(Cc2ccc(Cl)cc2)C1=O,11.6
6,Cn1cc(CC(=O)N2CCN(c3ccccc3F)CC2)c2ccccc21,-9.66
7,COC(=O)CN1C(=O)Nc2ccc(C)cc2C1c1ccccc1 (stereo not shown),14.3
8,CCCn1c(=O)c(C(=O)NCc2ccncc2)c(O)c2ccccc21,-63
9,CCN(CC(=O)NCc1cccs1)C(=O)CCC(=O)c1ccc(F)cc1,-49.7
10,CCOc1ccc(CN2CCN(Cc3cccn3-c3nccs3)CC2CCO)cc1 (stereo not shown),-76.1
11,O=C(CNC(=O)c1[nH]cnc1C(=O)N[C@@H](Cc1ccccc1)C(=O)OCc1ccccc1)OCc1ccccc1,7.48
12,COc1cccc(S(=O)(=O)Nc2ccc(C(=O)Nc3ccncc3)cc2)c1,2.7
13,Cc1noc(C)c1S(=O)(=O)Nc1ccc(C(C)C)cc1,-17.6
14,CN1CCN(C(=O)/C(=C/c2cn(S(=O)(=O)N(C)C)c3ccccc23)NC(=O)c2ccccc2)CC1,0.665
15,O=C(CCN1C(=O)C2C3CCC(C3)C2C1=O)OCC(=O)c1ccc(Cl)cc1 (stereo not shown),-53.2
16,CCn1cc(C(=O)NCCCN2CCCCCC2)c(=O)c2cc(S(=O)(=O)N3CCc4ccccc4C3)ccc21,-77.7
17,O=[N+]([O-])c1ccc(NC(=S)N2CCN(c3ccccc3)CC2)cc1,-11.4
18,Cl.OC(CNCc1ccc(-c2ccccc2)cc1)c1ccccc1 (stereo not shown),-16.1
19,COC(=O)C(C)Oc1ccc(Cl)c(CN2OCC(C)(C)C2=O)c1 (stereo not shown),5.26
20,COc1ccc(C(C)=O)cc1COC(=O)c1cc(C)nc2ccccc12,13.6
21,CC(C)(C)C(=O)NCCc1nc2ccccc2n1CC(=O)c1ccc(Cl)cc1,-33.2
22,CC1(C)Cc2c(C#N)c(N3CCN(C(=O)c4ccco4)CC3)nc(-c3ccco3)c2CS1,-21.6

row,SMILES,"hERG current change (%, negative = inhibition) at 10uM [%]"
1,COc1ccc(CN2CCOCCOCCOCC2)cc1,-58.3
2,CCC(C)(C)C1CCc2c(sc(NC(=O)c3ccoc3C)c2C(N)=O)C1 (stereo not shown),17.8
3,CCOC(=O)/C(C#N)=N/Nc1ccc(S(=O)(=O)Nc2cc(OC)nc(OC)n2)cc1,-13.1
4,CN1CCN(c2oc(Cc3cccc4ccccc34)nc2C#N)CC1,-9.75
5,O=C(Cc1ccccc1)Nc1ccccc1N1CCCC1,9.76
6,Cc1cccc(CN2CCCC(C(=O)N3CCc4ccccc4C3)C2)c1.O=C(O)C(=O)O (stereo not shown),-51.3
7,O=C(Nc1ccc(CN2CCCCC2)cc1)c1cccc(Br)c1,-86.7
8,CCN1CCN(CC(=O)N2CCCC(C(=O)c3ccc(Oc4ccccc4)cc3)C2)CC1 (stereo not shown),-52.7
9,O=C(COC(=O)c1ccccc1F)NNC(=O)c1ccccc1,8.17
10,COc1ccc(C(=O)CSc2nnc(CNc3ccc(C)cc3C)n2Cc2ccco2)cc1,6.88
11,O=S(=O)(CCSc1ccc(C(F)(F)F)cn1)c1ccc(Cl)cc1,13
12,COc1cc(CCC(C)NCc2ccccc2)ccc1O (stereo not shown),-3.87
13,Cc1cc(NC(=O)CSc2nnc(Cn3c(=O)sc4ccccc43)n2-c2ccccc2C)no1,2.54
14,Cc1ccc(OCC(=O)N2CCN(C(=O)c3ccco3)CC2)cc1,-37.7
15,CSc1ccc(CC(=O)N2CCC(n3nccc3NC(=O)C3CC3)CC2)cc1,-8.47
16,CCN(CC)CC(C)OC(=O)c1cc(OC)c(OC)c(OC)c1.Cl (stereo not shown),-11.5
17,COc1ccc(NC(=S)Nc2ccc3cn[nH]c3c2)cc1,-11.9
18,O=c1cc(-c2ccccc2)cc(-c2ccccc2)n1CCCO,-31.9
19,O=C(COc1ncnc2cc([N+](=O)[O-])ccc12)NC1CCCCC1,-2.76
20,CC(=O)/C(=N\Nc1ccc(C)cc1)Sc1nncn1C,-12.8
21,Cc1nn(Cc2c(Cl)cccc2Cl)c(C)c1NC(=O)CCCn1nc([N+](=O)[O-])c(Cl)c1C,-19.6
